This note sets out measurements from PubChem BioAssay (NCATS).

Results filed as inconclusive are left out. Calls of active or inactive are those of the source. The call rests on the fitted dose curve; in most records, active means well fitted cell-killing curve with a large enough effect; inconclusive means small, poorly fitted or top-dose-only effect, or effect the other way; inactive means no such curve, though single readings can be large or run the other way.
Potency means the concentration at half of the fitted maximal effect.

The nature of the assay: Quantitative High-Throughput drug screen in 47 multiple myeloma cell lines against the NCATS MIPE library collection: XG1_PLB cell viability assay (AID 1919866). Further: nearly all actives have a fitted effect of over 35% in size. Particulars: CellTiter-Glo ATP, 48 h; series mostly up to 45.8 µM. From the text: PI: Beverly A. Mock Ph.D.
Laboratory of Cancer Biology and Genetics,
Center for Cancer Research, National Cancer Institute,
National Institute of Health, Bethesda, Maryland
Drug resistance and disease progression are common in multiple myeloma (MM) patients, underscoring the need for new therapeutic combinations. […] We hypothesized that effective combinations would reduce MYC expression and enhance p16 activity. […] These preclinical data identify potentially useful drug combinations for evaluation in drug-resistant MM and reveal potential mechanisms of combined drug sensitivity.
Described herein is the primary MIPE qHTS used to cherrypick compounds. Validated compounds were then further tested for potential synergistic activiy.
[1] Peat TJ, Gaikwad SM, Dubois W, Gyabaah-Kessie N, Zhang S, Gorjifard S, Phyo Z, Andres M, Hughitt VK, Simpson RM, Miller MA, Girvin AT, Taylor A, Williams D, D'Antonio N, Zhang Y, Rajagopalan A, Flietner E, Wilson K, Zhang X, Shinn P, Klumpp-Thomas C, McKnight C, Itkin Z, Chen L, Kazandijian D, Zhang J, Michalowski AM, Simmons JK, Keats J, Thomas CJ, Mock BA. Drug combinations identified by high-throughput screening promote cell cycle transition and upregulate Smad pathways in myeloma. Cancer Lett. 2023 Aug 1;568:216284. doi: 10.1016/j.canlet.2023.216284. Epub 2023 Jun 24. PMID: 37356470; PMCID: PMC10408729.
SEQUENCE No. (e.g., 1, 2, 3, etc.); […] (e.g., Cells, Incubation, Reagent, etc.); VALUE and DESCRIPTION.
1; Cells; 5 uL; white, solid bottom 1536-well Greiner assay plate.
2; Compounds; 23 nL; Kalypsis pin tool (Wako USA) equipped with a 1536-well pin head to transfer to the assay plates.
3; Incubation; 48 hours; 37C incubation.
4; Reagent;5uL; CellTiter Glo (Promega).
5; Detector; 425V; Luminescence; Viewlux PerkinElmer.
NOTES (numbers refer to Sequence numbers above)
1. The cell-based screening methods employed in this study were like those previously published. Briefly, the corresponding myeloma cell lines were screened in 1,536-well plates with 500 cells, 5-uL per well for inhibition of cell viability (assessed by measuring ATP levels with CellTiterGlo).
2. NCATS MIPE 4.0 library of approved and investigational drugs were added using the Kalypsis pin tool. Wells treated with DMSO only for 100% viability and media only for 0% viability were used as controls.
3. The assay plates were covered and incubated for 48 hours in a 37C, 5% CO2 incubator with controlled humidity.
4. After 48 hours, CellTilter-GloTM luminescent substrate mix (Promega) reagent was added to the assay plate and plates we incubated for 5 min at room temperature.
5. Signal was measured as median relative luminescence units on a ViewLux (PerkinElmer) multiplate reader.
[1] Heske CM, Davis MI, Baumgart JT, Wilson K, Gormally MV, Chen L, Zhang X, Ceribelli M, Duveau DY, Guha R, Ferrer M, Arnaldez FI, Ji J, Tran HL, Zhang Y, Mendoza A, Helman LJ, Thomas CJ. Matrix Screen Identifies Synergistic Combination of PARP Inhibitors and Nicotinamide Phosphoribosyltransferase (NAMPT) Inhibitors in Ewing Sarcoma. Clin Cancer Res. 2017 Dec 1;23(23):7301-7311. doi: 10.1158/1078-0432.CCR-17-1121. Epub 2017 Sep 12. PMID: 28899971; PMCID: PMC6636827.
(In ATP-based viability assays light output follows the ATP content of the culture.)
As for `COc1cccc2c1CCCC2CCCN1CCN(C2CCCCC2)CC1` (stereo not given), the Potency was 18.7 µM (active).

For `CCCCCN(C)CCC(O)(P(=O)(O)O)P(=O)(O)O`, the Potency entry is “inactive”.

For `CC1(C)O[C@H]2C[C@@H]3[C@H]4CCC5=CC(=O)C=C[C@]5(C)[C@@]4(F)[C@@H](O)C[C@]3(C)[C@]2(C(=O)CO)O1`, the Potency result is “inactive”.

On to `CC1(C)Cc2c(sc(NC(=S)NC(=O)c3ccccc3)c2C(=O)O)CO1`, for which the Potency result is “inactive”.

With `O=C1C[C@@H](c2ccc(O)cc2)Oc2cc(O)cc(O)c21`, the Potency result is “inactive”.

For the compound `CON=C(C(=O)N[C@@H]1C(=O)N2C(C(=O)OCOC(=O)C(C)(C)C)=C(C=Cc3scnc3C)CS[C@H]12)c1csc(N)n1`, the Potency was 18.7 µM (active).

`O=c1c(-c2ccc(O)cc2)coc2cc(O)ccc12`: the Potency result is “inactive”.

As for `O=c1ccn([C@@H]2O[C@H](CO)[C@H](O)[C@H]2O)c(=O)[nH]1`, the Potency entry is “inactive”.

On to `CC=CC(=O)N(CC)c1ccccc1C`, for which the Potency was 26.4 µM (active).

As to `Oc1ccc(C2CCN(c3ccnc4ccccc34)CC2)cc1O`, the Potency was 0.833 µM (active).

On to `COc1ccc2c3c1OC1C[C@@H](O)C=C[C@@]31CCN(C)C2` (stereo not given in full), for which the Potency is 5.9 µM (active).

`CC(=O)Nc1ccc([C@H](C)C(=O)Nc2ncc(C(C)C)s2)cc1`: the Potency was 0.418 µM (active).

In the case of `C[C@H](NC(=O)C(=O)Nc1ccccc1C(C)(C)C)C(=O)N[C@@H](CC(=O)O)C(=O)COc1c(F)c(F)cc(F)c1F`, the Potency entry was “inactive”.

Consider `CC[C@H]1OC(=O)[C@H](C)C(=O)[C@H](C)[C@@H](O[C@H]2O[C@H](C)C[C@H](N(C)C)[C@@H]2O)[C@](C)(OC)C[C@@H](C)C(=O)[C@H](C)[C@H]2N(CCCCn3cnc(-c4cccnc4)c3)C(=O)O[C@]12C`, for which the Potency entry was “inactive”.

`C=CCc1ccc(O)c(-c2ccc(O)c(CC=C)c2)c1`: the Potency is 18.7 µM (active).

For the compound `CC=CCC=CCCC(=O)[C@H]1O[C@@H]1C(N)=O`, the Potency is 20.9 µM (active).

Take `CC1(C)CCC2=C(O1)c1ccccc1C(=O)C2=O`: the Potency was 26.4 µM (active).

Regarding `CO[C@H]1C=CC=C(C)C(=O)NC2=CC(=O)C(NCCN(C)C)=C(C[C@@H](C)C[C@H](OC)[C@@H](O)[C@@H](C)C=C(C)[C@@H]1OC(N)=O)C2=O`, the Potency is 0.0372 µM (active).

For `COc1cc2ncnc(Nc3ccc(F)c(Cl)c3)c2cc1OCCCN1CCOCC1`, the Potency is 3.03 µM (active).

Regarding `O=c1cc(N2CCOCC2)oc2c(-c3cccc4c3sc3ccccc34)cccc12`, the Potency is 6.62 µM (active).

With `N#CC(=C(N)Sc1ccccc1N)C(C#N)=C(N)Sc1ccccc1N`, the Potency is 9.35 µM (active).

Consider `CN[C@@H](C)C(=O)N[C@H]1CN(C(=O)CC(C)C)CC[C@H]2CC[C@@H](C(=O)NC(c3ccccc3)c3ccccc3)N2C1=O`, for which the Potency was 13.2 µM (active).

As to `Cn1c(N2CCCCS2(=O)=O)nc(C(=O)NCc2ccc(F)cc2)c(O)c1=O`, the Potency entry was “inactive”.

With `CS(=O)c1ccc(-c2nc(-c3ccc(F)cc3)c(-c3ccncc3)[nH]2)cc1` (stereo not given), the Potency was 38.2 µM (active).

For `COCCOc1nc(-c2ccc(Cl)c(Cl)c2)n(-c2ccc(NC(=O)CCl)cc2)n1`, the Potency is 16.6 µM (active).

In the case of `NC(CO)(CO)CCc1ccc(Sc2cccc(OCc3ccccc3)c2)cc1Cl`, the Potency was 16.6 µM (active).

On to `CNC(=O)c1ccc2cc(C3(O)CCn4cncc43)ccc2c1` (stereo not given), for which the Potency result is “inactive”.

Consider `O=C1NC(=O)C(=Cc2ccc3nccnc3c2)S1`, for which the Potency was 6.45 µM (active).

Take `CC(C)C(=O)Oc1ccc(CO)cc1[C@H](CCN(C(C)C)C(C)C)c1ccccc1`: the Potency entry was “inactive”.

Turning to `COc1cc2ncnc(-n3nc(-c4ccccn4)nc3N)c2cc1OC`, the Potency is 5.9 µM (active).

For the compound `CC(C)(C)C(=O)Oc1ccc2c(c1)nc(NC(=O)c1cccc([N+](=O)[O-])c1)n2CCCO`, the Potency entry was “inactive”.

Take `c1cc(-c2sc(-c3ccncc3)c(-c3ccncc3)c2-c2ccncc2)ccn1`: the Potency is 11.8 µM (active).

For the compound `O=C(O)CCC1CCC(c2cc(F)ccc2F)(S(=O)(=O)c2ccc(Cl)cc2)CC1` (stereo not given), the Potency is 9.35 µM (active).

With `CC(=O)N(C)C1(c2ccccc2)CCN(CCC[C@]2(c3ccc(Cl)c(Cl)c3)CCCN(C(=O)c3ccccc3)C2)CC1`, the Potency is 14.8 µM (active).

With `C[C@]12CC[C@@H]3c4ccc(O)cc4CC[C@H]3[C@H]1C[C@@H](O)[C@H]2O`, the Potency result was “inactive”.

Turning to `CCOc1ccc(Nc2nc(-c3c(C)nc4ccccn34)cs2)cc1`, the Potency entry was “inactive”.

As for `O=C1NC(=O)C(=Cc2cccc(C(F)(F)F)c2)S1`, the Potency is 16.6 µM (active).

Turning to `CCC(=O)NC[C@H](Cc1ccc(OCCc2nc(-c3ccccc3)oc2C)cc1)NC(C)=CC(=O)c1ccc(C(F)(F)F)cc1`, the Potency is 5.26 µM (active).

As for `C[N+](C)(C)CC(=O)O`, the Potency result was “inactive”.

As to `NS(=O)(=O)c1cccc2c1C(=O)c1cccc(O)c1C2=O`, the Potency is 0.264 µM (active).
